What all share (experiment): log2 ratio of Biotin-Ahx-Ub-VS probe labelling (fragment/DMSO); higher = less target engagement (more negative = stronger competition), active = hit call of the paper (q ≤ 0.05, log2 ratio ≤ -1)
Holding throughout (settings): compound concentration: 200 uM; treatment time: 3 h

The target in test [1] is T1, USP42 (UniProt Q9H9J4).
T1 sequence (whole entry): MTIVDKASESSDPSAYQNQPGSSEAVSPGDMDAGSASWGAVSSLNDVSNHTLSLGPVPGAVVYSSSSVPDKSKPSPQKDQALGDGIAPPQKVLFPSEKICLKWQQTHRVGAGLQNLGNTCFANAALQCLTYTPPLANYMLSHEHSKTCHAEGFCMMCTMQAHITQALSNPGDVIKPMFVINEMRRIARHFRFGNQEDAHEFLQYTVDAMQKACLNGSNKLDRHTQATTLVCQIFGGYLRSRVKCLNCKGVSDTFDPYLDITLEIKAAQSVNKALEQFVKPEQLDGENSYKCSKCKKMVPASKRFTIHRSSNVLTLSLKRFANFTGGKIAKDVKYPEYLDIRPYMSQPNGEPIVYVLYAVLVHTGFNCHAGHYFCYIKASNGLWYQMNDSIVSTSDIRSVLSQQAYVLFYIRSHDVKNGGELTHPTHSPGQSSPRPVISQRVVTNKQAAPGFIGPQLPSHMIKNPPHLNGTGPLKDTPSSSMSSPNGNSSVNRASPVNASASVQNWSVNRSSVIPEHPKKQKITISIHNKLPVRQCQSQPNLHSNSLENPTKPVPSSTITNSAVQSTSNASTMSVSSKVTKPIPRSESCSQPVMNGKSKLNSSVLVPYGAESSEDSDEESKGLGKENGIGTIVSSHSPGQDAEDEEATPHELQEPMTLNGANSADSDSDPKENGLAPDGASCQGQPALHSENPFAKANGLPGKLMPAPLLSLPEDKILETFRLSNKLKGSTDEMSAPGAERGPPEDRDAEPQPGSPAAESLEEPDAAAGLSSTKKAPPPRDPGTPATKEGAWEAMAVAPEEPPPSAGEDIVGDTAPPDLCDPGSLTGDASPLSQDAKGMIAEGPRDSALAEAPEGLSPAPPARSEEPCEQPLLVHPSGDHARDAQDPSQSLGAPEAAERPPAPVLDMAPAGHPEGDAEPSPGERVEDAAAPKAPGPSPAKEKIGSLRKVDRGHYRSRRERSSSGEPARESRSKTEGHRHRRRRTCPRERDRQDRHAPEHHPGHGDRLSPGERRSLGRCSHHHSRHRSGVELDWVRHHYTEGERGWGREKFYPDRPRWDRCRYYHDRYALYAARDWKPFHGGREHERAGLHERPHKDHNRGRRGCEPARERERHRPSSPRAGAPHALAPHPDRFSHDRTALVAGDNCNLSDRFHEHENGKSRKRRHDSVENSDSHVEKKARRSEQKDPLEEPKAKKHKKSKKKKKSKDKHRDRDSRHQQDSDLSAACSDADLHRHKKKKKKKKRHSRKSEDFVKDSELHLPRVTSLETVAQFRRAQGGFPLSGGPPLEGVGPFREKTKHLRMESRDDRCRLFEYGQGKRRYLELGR
The method in brief: (§1)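 Each value is an average log2 ratio of fragment to vehicle, tested by unpaired t-test. The underlying Spectronaut label-free quantities were global-median-normalised, and only proteins with ≥2 unique peptides were included. Triplicate HEK293T lysate samples (495 µg) were exposed to fragment at 200 µM or vehicle for 3 h, then to Biotin-Ahx-Ub-VS at 0.5 µM final for 1 h, before NeutrAvidin enrichment of labelled DUBs, LysC and trypsin digestion, and diaPASEF LC-MS/MS.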

The target of test [2] is USP46 (UniProt P62068). The method in brief: as §1
USP46, sequence (P62068 whole entry): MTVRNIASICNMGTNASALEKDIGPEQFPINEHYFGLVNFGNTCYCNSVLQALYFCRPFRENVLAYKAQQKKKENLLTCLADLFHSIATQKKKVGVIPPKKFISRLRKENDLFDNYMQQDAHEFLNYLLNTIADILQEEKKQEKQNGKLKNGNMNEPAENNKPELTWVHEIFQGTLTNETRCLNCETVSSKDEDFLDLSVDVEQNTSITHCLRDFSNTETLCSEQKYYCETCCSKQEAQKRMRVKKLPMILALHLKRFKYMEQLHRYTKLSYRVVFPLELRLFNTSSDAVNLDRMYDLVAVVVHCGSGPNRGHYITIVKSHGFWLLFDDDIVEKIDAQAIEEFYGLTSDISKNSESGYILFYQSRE
In test [3] the target is T2, USP47 (UniProt Q96K76).
T2 sequence (whole entry): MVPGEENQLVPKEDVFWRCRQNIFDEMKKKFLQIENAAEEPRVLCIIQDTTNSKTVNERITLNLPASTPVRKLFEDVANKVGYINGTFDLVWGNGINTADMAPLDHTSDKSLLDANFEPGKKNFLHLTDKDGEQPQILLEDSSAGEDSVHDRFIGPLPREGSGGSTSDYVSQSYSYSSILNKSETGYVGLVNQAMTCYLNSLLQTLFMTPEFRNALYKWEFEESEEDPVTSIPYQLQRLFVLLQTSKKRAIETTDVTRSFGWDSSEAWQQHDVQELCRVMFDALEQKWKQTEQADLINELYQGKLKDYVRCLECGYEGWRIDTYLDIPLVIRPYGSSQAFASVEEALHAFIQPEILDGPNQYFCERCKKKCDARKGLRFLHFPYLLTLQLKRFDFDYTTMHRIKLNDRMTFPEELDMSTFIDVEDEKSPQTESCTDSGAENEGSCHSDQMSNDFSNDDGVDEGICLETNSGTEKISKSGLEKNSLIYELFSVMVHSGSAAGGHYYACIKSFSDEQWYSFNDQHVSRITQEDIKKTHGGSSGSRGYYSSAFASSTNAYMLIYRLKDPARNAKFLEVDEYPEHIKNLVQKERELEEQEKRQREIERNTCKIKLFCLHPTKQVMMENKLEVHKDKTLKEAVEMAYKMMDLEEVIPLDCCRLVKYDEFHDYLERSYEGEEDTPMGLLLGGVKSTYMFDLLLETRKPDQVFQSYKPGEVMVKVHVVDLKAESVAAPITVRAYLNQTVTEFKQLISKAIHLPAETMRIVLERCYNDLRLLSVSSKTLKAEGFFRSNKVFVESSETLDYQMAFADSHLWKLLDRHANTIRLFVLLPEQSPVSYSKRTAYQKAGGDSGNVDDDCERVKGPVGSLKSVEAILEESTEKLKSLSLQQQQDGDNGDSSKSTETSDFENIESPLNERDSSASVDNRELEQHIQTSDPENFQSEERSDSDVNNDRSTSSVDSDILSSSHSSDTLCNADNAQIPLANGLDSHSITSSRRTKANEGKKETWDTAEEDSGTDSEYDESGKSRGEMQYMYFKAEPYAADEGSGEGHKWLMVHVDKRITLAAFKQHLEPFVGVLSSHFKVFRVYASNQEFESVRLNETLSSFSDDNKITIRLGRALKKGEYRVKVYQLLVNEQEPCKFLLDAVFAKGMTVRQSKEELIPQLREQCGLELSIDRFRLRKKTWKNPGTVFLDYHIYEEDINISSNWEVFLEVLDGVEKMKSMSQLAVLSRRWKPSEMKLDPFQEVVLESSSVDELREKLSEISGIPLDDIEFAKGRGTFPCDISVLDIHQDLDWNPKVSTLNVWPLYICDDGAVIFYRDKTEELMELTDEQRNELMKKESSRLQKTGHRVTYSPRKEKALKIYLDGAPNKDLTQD
The method in brief:
as §1

In test [4] the target is T3, USP48 (UniProt Q86UV5).
T3 sequence (whole entry): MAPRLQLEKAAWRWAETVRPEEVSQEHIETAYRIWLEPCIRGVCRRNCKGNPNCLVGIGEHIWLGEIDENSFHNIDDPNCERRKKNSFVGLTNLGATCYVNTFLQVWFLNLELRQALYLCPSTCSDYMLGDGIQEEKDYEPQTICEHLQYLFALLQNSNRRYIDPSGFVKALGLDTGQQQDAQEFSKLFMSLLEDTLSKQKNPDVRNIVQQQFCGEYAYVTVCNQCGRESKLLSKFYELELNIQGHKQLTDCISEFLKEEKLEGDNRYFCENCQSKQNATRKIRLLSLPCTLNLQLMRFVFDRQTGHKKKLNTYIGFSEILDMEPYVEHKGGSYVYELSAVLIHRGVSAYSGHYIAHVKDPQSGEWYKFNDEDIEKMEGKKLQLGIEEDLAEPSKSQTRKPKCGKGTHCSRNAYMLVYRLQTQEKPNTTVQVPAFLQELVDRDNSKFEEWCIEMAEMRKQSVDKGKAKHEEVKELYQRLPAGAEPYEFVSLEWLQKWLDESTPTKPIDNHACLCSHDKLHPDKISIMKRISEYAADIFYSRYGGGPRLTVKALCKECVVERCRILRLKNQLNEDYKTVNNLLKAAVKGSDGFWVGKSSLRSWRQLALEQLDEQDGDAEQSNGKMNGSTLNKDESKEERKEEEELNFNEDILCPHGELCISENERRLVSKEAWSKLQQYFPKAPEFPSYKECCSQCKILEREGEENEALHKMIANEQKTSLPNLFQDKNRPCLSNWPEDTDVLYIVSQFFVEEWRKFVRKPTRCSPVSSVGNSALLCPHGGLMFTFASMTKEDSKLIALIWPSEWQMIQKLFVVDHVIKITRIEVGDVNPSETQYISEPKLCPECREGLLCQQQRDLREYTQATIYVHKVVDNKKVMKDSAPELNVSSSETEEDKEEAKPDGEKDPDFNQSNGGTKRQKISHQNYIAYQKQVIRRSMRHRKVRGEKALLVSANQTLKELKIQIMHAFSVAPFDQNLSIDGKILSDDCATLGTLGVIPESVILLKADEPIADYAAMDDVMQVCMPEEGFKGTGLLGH
Summed up: as §1

Test [5] concerns the target T4, USP5 (UniProt P45974).
T4 sequence (whole entry): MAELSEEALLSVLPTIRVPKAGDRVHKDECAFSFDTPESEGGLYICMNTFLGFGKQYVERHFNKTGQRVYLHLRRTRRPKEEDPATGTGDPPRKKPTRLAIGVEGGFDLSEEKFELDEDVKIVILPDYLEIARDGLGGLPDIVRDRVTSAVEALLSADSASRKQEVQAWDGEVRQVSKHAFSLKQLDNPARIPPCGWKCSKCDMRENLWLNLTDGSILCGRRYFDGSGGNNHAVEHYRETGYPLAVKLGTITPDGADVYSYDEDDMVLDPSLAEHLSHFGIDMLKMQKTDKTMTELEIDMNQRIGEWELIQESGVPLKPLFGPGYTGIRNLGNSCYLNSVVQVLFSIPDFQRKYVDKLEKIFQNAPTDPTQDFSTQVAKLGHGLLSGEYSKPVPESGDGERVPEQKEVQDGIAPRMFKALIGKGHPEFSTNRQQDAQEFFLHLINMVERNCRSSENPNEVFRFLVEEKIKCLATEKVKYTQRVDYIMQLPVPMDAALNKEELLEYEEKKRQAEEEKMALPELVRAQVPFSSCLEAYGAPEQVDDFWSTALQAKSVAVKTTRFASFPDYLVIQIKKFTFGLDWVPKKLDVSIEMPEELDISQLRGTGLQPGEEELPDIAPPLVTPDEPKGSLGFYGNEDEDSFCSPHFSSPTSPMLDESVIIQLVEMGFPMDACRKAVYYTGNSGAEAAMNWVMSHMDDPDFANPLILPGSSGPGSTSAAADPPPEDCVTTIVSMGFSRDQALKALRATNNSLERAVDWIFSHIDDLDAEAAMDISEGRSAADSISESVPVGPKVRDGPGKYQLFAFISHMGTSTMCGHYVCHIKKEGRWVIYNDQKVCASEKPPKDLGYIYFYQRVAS
The method in brief: as §1

For test [6], the target named is USP54 (UniProt Q70EL1). The method in brief: as §1
USP54, sequence (Q70EL1 whole entry): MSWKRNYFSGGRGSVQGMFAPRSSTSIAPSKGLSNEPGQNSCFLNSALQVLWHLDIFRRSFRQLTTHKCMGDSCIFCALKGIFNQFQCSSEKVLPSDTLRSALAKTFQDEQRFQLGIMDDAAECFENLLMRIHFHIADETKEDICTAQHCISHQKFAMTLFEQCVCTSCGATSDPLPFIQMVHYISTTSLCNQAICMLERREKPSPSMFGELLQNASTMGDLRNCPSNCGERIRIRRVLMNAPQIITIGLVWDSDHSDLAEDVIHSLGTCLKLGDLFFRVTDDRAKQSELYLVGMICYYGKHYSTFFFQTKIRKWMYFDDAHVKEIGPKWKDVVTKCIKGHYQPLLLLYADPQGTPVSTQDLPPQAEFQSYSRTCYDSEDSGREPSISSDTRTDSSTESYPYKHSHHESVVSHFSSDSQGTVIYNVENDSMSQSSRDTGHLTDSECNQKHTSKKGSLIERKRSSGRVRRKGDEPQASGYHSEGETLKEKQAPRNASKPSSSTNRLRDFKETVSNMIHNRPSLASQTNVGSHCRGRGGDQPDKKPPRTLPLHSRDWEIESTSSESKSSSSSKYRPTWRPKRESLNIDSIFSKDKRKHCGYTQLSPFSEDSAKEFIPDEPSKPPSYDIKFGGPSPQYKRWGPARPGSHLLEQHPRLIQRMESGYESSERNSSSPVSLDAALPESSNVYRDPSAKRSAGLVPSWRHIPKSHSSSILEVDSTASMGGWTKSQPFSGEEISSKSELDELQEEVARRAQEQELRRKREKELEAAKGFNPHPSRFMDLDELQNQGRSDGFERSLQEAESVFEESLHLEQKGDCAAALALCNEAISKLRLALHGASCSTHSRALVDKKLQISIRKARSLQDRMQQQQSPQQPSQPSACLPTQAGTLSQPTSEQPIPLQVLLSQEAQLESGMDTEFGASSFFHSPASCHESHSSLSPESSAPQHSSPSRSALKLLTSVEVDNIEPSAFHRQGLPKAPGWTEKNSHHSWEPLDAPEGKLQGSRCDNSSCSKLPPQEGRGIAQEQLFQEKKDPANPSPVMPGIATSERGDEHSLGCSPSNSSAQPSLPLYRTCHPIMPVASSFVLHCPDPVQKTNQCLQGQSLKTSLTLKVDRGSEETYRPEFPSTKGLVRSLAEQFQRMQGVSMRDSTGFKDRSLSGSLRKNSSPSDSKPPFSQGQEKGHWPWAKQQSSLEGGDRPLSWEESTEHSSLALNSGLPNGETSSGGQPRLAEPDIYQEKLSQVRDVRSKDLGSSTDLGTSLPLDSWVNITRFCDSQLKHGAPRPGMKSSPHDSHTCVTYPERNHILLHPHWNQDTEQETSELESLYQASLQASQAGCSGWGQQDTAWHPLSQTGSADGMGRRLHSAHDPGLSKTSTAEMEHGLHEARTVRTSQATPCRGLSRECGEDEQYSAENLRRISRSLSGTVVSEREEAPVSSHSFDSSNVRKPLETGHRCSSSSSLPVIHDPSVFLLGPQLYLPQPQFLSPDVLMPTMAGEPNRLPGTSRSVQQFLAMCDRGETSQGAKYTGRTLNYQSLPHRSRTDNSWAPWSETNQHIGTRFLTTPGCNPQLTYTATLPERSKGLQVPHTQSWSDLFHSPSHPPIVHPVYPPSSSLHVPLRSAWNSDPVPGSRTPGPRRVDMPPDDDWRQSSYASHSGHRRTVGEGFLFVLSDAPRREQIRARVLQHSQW
In test [7] the target is USP7 (UniProt Q93009). Summed up:
as §1

Test [8] addresses T5, USP8 (UniProt P40818).
T5 sequence (whole entry): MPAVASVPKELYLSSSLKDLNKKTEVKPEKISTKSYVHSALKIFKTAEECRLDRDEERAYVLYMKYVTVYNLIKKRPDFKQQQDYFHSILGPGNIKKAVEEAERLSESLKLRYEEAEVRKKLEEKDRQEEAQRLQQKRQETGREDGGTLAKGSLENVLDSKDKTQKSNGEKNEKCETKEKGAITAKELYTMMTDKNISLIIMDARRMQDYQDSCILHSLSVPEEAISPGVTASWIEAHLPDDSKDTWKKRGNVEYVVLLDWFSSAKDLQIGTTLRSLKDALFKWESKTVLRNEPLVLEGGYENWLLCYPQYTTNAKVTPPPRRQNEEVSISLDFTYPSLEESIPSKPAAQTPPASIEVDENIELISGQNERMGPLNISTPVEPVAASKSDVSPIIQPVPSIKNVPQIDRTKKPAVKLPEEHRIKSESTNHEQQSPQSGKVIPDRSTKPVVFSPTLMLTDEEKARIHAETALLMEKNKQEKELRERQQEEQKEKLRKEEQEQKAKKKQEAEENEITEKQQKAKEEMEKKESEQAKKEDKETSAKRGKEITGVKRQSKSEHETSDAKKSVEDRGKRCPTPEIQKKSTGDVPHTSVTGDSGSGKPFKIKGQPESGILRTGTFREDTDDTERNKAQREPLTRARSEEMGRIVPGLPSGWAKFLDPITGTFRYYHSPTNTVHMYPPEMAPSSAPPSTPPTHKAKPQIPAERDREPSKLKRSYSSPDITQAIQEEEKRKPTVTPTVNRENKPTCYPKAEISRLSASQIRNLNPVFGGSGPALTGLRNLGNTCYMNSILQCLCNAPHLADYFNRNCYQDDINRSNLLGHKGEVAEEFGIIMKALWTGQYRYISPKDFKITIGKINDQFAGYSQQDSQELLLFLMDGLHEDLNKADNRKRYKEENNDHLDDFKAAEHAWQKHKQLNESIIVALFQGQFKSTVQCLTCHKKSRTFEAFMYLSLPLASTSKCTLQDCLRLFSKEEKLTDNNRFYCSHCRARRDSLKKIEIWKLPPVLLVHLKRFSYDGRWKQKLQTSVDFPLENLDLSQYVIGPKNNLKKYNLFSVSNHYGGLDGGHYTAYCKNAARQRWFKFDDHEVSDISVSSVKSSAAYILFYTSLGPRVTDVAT
The method in brief:
as §1

Test [9] concerns the target USP9X (UniProt Q93008). Summed up:
as §1

The target in test [10] is UniProt O00487. Summed up: as §1
UniProt O00487, sequence (O00487 whole entry): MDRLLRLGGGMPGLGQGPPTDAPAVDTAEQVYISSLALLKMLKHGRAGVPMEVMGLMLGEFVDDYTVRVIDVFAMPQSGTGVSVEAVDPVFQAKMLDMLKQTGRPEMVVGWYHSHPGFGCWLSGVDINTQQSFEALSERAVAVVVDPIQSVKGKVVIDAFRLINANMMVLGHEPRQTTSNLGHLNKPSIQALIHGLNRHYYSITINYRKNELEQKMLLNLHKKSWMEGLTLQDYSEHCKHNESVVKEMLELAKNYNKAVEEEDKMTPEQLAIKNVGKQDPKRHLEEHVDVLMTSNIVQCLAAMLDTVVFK

SMILES strings stand for the structures. Values without a mark were called inactive.

USP9X, sequence (Q93008 whole entry): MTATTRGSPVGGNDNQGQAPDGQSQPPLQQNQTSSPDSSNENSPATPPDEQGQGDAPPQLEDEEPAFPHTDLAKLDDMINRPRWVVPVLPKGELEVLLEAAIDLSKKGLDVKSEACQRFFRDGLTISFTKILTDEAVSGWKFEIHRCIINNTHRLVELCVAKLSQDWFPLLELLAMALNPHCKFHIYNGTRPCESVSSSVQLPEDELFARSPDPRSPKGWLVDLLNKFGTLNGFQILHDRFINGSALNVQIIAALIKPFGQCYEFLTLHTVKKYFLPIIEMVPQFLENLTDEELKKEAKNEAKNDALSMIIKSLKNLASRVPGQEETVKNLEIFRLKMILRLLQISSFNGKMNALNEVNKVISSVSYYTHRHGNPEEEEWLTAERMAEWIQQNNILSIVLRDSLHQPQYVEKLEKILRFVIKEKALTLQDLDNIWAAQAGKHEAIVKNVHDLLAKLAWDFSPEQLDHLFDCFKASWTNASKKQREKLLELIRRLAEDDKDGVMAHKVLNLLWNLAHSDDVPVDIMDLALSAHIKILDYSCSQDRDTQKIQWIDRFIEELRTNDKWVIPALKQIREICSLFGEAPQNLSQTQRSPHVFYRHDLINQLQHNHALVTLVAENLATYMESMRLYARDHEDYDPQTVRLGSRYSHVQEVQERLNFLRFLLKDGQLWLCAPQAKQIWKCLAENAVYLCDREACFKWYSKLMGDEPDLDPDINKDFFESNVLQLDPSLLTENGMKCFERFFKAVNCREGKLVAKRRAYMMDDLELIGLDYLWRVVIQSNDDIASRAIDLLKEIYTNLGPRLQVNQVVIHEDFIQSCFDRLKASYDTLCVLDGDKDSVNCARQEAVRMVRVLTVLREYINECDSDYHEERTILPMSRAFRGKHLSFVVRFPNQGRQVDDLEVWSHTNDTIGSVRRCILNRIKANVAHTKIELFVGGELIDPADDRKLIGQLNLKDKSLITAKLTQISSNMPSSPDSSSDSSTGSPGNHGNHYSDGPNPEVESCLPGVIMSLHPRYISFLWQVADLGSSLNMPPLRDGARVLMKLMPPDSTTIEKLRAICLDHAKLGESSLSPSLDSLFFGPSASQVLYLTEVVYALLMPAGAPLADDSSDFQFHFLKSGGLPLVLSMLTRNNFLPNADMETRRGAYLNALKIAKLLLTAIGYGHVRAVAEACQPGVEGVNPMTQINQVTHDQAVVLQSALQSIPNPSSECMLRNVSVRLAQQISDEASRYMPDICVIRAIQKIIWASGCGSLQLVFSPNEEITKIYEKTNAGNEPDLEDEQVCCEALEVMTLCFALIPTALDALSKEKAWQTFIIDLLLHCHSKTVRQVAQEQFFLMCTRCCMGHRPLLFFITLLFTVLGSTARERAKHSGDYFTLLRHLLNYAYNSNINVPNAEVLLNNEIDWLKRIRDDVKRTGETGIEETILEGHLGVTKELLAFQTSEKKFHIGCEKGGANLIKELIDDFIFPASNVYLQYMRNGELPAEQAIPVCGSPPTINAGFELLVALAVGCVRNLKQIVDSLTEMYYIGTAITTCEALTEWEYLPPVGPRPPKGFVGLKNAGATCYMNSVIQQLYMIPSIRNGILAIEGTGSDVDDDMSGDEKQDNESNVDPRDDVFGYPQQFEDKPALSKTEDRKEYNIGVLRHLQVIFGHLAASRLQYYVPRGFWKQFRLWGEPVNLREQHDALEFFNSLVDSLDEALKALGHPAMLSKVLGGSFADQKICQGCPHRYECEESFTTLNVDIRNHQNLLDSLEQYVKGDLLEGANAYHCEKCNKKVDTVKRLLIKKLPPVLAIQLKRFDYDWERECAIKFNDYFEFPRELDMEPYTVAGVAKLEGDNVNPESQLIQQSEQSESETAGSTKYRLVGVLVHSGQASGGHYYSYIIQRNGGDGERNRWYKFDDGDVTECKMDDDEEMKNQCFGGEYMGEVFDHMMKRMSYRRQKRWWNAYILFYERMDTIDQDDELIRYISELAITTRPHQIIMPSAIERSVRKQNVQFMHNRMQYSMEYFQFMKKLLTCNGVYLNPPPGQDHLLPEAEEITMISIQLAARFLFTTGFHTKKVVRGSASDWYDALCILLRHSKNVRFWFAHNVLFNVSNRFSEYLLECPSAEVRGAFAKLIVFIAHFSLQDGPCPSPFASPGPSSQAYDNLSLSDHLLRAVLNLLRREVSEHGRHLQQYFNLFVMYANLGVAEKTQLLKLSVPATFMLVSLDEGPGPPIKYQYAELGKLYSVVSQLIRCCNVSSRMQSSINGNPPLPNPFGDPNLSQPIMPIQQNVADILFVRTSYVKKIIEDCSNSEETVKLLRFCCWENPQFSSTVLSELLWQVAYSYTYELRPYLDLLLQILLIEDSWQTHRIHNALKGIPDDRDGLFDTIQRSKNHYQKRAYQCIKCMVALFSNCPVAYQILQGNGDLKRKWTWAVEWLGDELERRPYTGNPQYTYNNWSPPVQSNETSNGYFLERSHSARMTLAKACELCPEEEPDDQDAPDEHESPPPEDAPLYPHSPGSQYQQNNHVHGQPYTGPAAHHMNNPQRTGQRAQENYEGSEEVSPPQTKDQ

With `O=C(CCl)Nc1nc(-c2cccs2)cs1`, the “log2 ratio of Biotin-Ahx-Ub-VS probe labelling” value (shortened to “log2 ratio”) in test [1] is 0.598; in test [2] it was -0.255; in [3], -0.799; in [4], -0.537; in test [5] it was 0.0914; in test [6] it was 0.00682. The “log2 ratio” value in test [7] is -0.679; in [8], 0.0395; in test [9], -0.505; in test [10], -0.17.

Consider `Cc1conc1C1CN(C(=O)CCl)C1`, for which the “log2 ratio” value in test [1] was 0.317; in test [2], -0.643; in test [3] it was -0.971; in test [4], -0.753; in test [5], -0.555; in test [6] it was 1.02. Further, the “log2 ratio” value in test [7] was -1.04 (active); in test [8], -0.915; in [9] it was -0.803; in [10] it was -0.115.

In the case of `Cc1nnc(C(NC(=O)CCl)c2ccccc2)n1C` (stereo not given), the “log2 ratio” value in [1] is 0.478; in test [2], 0.418; in test [3] it was 0.26; in test [4], 0.313; in test [5], 0.627; in [6], 0.407. In addition, the “log2 ratio” value in test [7] was 0.438; in test [8], 0.467; in test [9], 0.432; in test [10], 0.442.

The values above are taken from the supplement of paper PMC11732987, “Enantioselective OTUD7B fragment discovery through chemoproteomics screening and high-throughput optimisation” (Communications Chemistry, 2025).
